What was measured:
Type in all cases: functional
Plasmodium falciparum [1] = test: GSK_TCMDC: Inhibition of Plasmodium falciparum 3D7 in whole red blood cells, using parasite LDH activity as an index of growth. Test compounds present at 2uM
Plasmodium falciparum [2] = test: GSK_TCMDC: Inhibition of Plasmodium falciparum Dd2 in whole red blood cells, using parasite LDH activity as an index of growth. Test compounds present at 2uM
HepG2 = test: GSK_TCMDC: Percent inhibition of human HepG2 cell line. Test compounds present at 10uM.

SMILES	Inhibition (Plasmodium falciparum [1])	Inhibition (Plasmodium falciparum [2])	Inhibition (HepG2)
CC(C)(C)c1ccc2[nH]c(-c3ccc(C(=O)NCc4cccc(C(F)(F)F)c4)cc3)nc2c1	98%	26%	9%
O=C(Nc1ccc(-c2csc3nccn23)cc1)c1ccc(Cl)cc1	100%	50%	54%
CC1CC(C)CN(S(=O)(=O)c2cc(C(=O)Nc3cccc([N+](=O)[O-])c3)ccc2Br)C1 (centres undefined)	100%	68%	1%
OCCN1CCN(c2ccc(Nc3ccnc4cc5ccccc5cc34)cc2)CC1	100%	100%	98%
Cc1nc2ccccc2c(O)c1[N+](=O)[O-]	88%	0%	5%
CCCNCc1ccc(-c2ccc(CN(CCOC)C(=O)c3ccc([N+](=O)[O-])c(C)c3)cc2)nc1.O=C(O)C(F)(F)F	97%	23%	2%
Cc1[nH]c(C)c(-c2csc3ccccc23)c(=O)c1Cl	97%	75%	7%
CN1CCCC1CCCOC(=O)c1ccc(N)cc1 (centres undefined)	100%	2%	8%
CN(C)CCN(C)Cc1ccc(-c2ccc(NC(=O)c3cccc(C#N)c3)cc2)cc1.O=C(O)C(F)(F)F	89%	49%	20%
N=C(N)NCCN(Cc1ccccc1)c1ccc(Cl)cc1	100%	99%	0%
Cl.O=C(NCCCCN1CCC(c2ccc3c(c2O)CCCC3)CC1)c1ccc(NC(=O)c2ccc(Cl)cc2)cc1	100%	100%	99%
Fc1ccc(-c2cncc(Nc3ccncc3)n2)cc1	88%	11%	8%
CCN(CC)CCN(Cc1ccc(-c2ccc(C(F)(F)F)cc2)cc1)C(=O)Cn1nc(-c2ccc(C(F)(F)F)cc2)ccc1=O	100%	83%	44%
O=C(Nc1cccc(-c2ccc(-c3nc4cc(C(F)(F)F)ccc4[nH]3)cc2)c1)c1cccnc1	100%	97%	73%
Cc1c(-c2ccc(C(=O)NC3CC(C)(C)NC(C)(C)C3)cc2)[nH]c2cc(Cl)c(Cl)cc12	98%	68%	34%
CC(Oc1ccc(Cl)cc1)C(=O)NCCC1CCN(CCCCCNC(=O)/C=C/c2ccc(Cl)c(Cl)c2)CC1 (centres undefined)	89%	20%	48%
COc1cc(NC(=O)N2CCc3ccc(OCCC4CCCN4C)cc32)cc(C(F)(F)F)c1.O=C(O)C(F)(F)F (centres undefined)	100%	42%	5%
CCC1CCc2cc(N)cc(-c3nc4c(c(C)nn4CC)c(=O)[nH]3)c2O1 (centres undefined)	86%	42%	0%
COCCN1CCC(CN(C)CC(C)(C)c2nc(-c3ccc(Cl)c(O)c3)c(-c3ccncc3)[nH]2)CC1.Cl	94%	10%	0%
COc1cc2nc(NCc3nc4ccccc4[nH]3)nc(N)c2cc1OC.Cl	97%	10%	3%
CC(C)(C(=O)NCCC1CCN(CCCCCNC(=O)/C=C/c2ccc(Cl)c(Cl)c2)CC1)c1ccc(Cl)cc1	89%	33%	92%
O=C(Nc1ccc(S(=O)(=O)N2CCCCC2)cc1)c1cc(-c2ccccc2O)n[nH]1	94%	81%	13%
CCCCCCCCCN(CCC)C(=O)[C@@H]1OC(C(=O)OC(c2ccccc2)c2ccccc2)=C[C@H](NC(=O)OC(C)(C)C)[C@H]1NC(C)=O	91%	49%	0%
CC(C)(C)c1ccc(CN2CCCCC(NC(=O)c3cc(-c4ccccc4F)cs3)C2)cc1.O=C(O)C(F)(F)F (centres undefined)	100%	99%	6%
CC1(C)N=C(N)N=C(N)N1c1ccc(Cl)c(Cl)c1.Cl	95%	56%	67%
COC(=O)c1cccc(CNCc2ccc(-c3cccc(-c4nc5cccc(C)c5[nH]4)c3)cc2)c1.O=C(O)C(F)(F)F	100%	84%	0%
Cc1cc(Nc2ccc(C(C)(C)C)cc2)c2[nH]ncc2n1.Cl	83%	63%	31%
COc1cc(NC(=O)N2CCOC(CCN3CCC4(CCc5ccccc54)CC3)(c3ccc(Cl)c(Cl)c3)C2)cc(OC)c1 (centres undefined)	87%	50%	29%
